{"source": "PubChem BioAssay (NCI)", "test": "NCI Yeast Anticancer Drug Screen. Data for the rad14 strain (AID 159);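 note: 0% = growth of vehicle-treated control cultures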", "details": "S. cerevisiae rad14 strain growth inhibition, hits give high values", "experimental": "Growth inhibition of yeast strains with defined genetic alterations is measured as a screen for potential anti-cancer activity. Selected strains with alterations in DNA damage repair or cell cycle control were exposed to compounds and growth inhibition was measured relative to vehicle treated controls. The strain used in this assay is rad14", "note": "Compounds without any hit were thinned out: in the full panel of roughly 79,000, 15% have a hit. A number with no mark means an inactive call. Activity calls are given as the source filed them. Cut-off read from the data, not from the text of the source: active = growth inhibition above about 70%; inactive = the rest."}
{"smiles": "COc1ccc(N2CN(C)CSC2=S)cc1", "values": [{"measurement": "growth inhibition", "setting": "at 1.2 µM", "result": -24, "unit": "%"}, {"measurement": "growth inhibition", "setting": "at 3.7 µM", "result": -22, "unit": "%"}, {"measurement": "growth inhibition", "setting": "at 11.0 µM", "result": -21, "unit": "%"}, {"measurement": "growth inhibition", "setting": "at 33.0 µM", "result": -11, "unit": "%"}, {"measurement": "growth inhibition", "setting": "at 100.0 µM", "result": 40, "unit": "%"}]}
{"smiles": "[Pt].c1ccc(P(CCP(c2ccccc2)c2ccccc2)CCP(c2ccccc2)c2ccccc2)cc1", "values": [{"measurement": "growth inhibition", "setting": "at 1.2 µM", "result": 4, "unit": "%"}, {"measurement": "growth inhibition", "setting": "at 3.7 µM", "result": -2, "unit": "%"}, {"measurement": "growth inhibition", "setting": "at 11.0 µM", "result": 22, "unit": "%"}, {"measurement": "growth inhibition", "setting": "at 33.0 µM", "result": "81% (active)"}, {"measurement": "growth inhibition", "setting": "at 100.0 µM", "result": "91% (active)"}]}
{"smiles": "CC1C(C#N)(C#N)C(C#N)=C(N)C1(Cl)[N+](=O)[O-]", "note": "(stereo not given)", "values": [{"measurement": "growth inhibition", "setting": "at 1.2 µM", "result": 1, "unit": "%"}, {"measurement": "growth inhibition", "setting": "at 3.7 µM", "result": 8, "unit": "%"}, {"measurement": "growth inhibition", "setting": "at 11.0 µM", "result": 15, "unit": "%"}, {"measurement": "growth inhibition", "setting": "at 33.0 µM", "result": 28, "unit": "%"}, {"measurement": "growth inhibition", "setting": "at 100.0 µM", "result": 67, "unit": "%"}]}
{"smiles": "O=C1C=CC(=Nc2ccccc2)c2ccccc21", "values": [{"measurement": "growth inhibition", "setting": "at 1.2 µM", "result": -1, "unit": "%"}, {"measurement": "growth inhibition", "setting": "at 3.7 µM", "result": 1, "unit": "%"}, {"measurement": "growth inhibition", "setting": "at 11.0 µM", "result": 12, "unit": "%"}, {"measurement": "growth inhibition", "setting": "at 33.0 µM", "result": 38, "unit": "%"}, {"measurement": "growth inhibition", "setting": "at 100.0 µM", "result": 58, "unit": "%"}]}
{"smiles": "C(=N/NC1=NCCN1)/c1c2ccccc2c(/C=N\\NC2=NCCN2)c2ccccc12", "values": [{"measurement": "growth inhibition", "setting": "at 1.2 µM", "result": -9, "unit": "%"}, {"measurement": "growth inhibition", "setting": "at 3.7 µM", "result": -25, "unit": "%"}, {"measurement": "growth inhibition", "setting": "at 11.0 µM", "result": -3, "unit": "%"}, {"measurement": "growth inhibition", "setting": "at 33.0 µM", "result": 67, "unit": "%"}, {"measurement": "growth inhibition", "setting": "at 100.0 µM", "result": "89% (active)"}]}
{"smiles": "CC(=O)[C@]1(O)Cc2c(O)c3c(c(O)c2[C@@H](OC2CC(N)C(O)C(C)O2)C1)C(=O)c1c(OCc2ccccc2)cccc1C3=O", "note": "(stereo not given in full)", "values": [{"measurement": "growth inhibition", "setting": "at 1.2 µM", "result": 7, "unit": "%"}, {"measurement": "growth inhibition", "setting": "at 3.7 µM", "result": 18, "unit": "%"}, {"measurement": "growth inhibition", "setting": "at 11.0 µM", "result": 18, "unit": "%"}, {"measurement": "growth inhibition", "setting": "at 33.0 µM", "result": 27, "unit": "%"}, {"measurement": "growth inhibition", "setting": "at 100.0 µM", "result": 51, "unit": "%"}]}
{"smiles": "COc1ccc(/C=C2\\SC(=S)N(C=C3C(=O)NC(=S)NC3=O)C2=O)cc1OC", "values": [{"measurement": "growth inhibition", "setting": "at 1.2 µM", "result": 6, "unit": "%"}, {"measurement": "growth inhibition", "setting": "at 3.7 µM", "result": 15, "unit": "%"}, {"measurement": "growth inhibition", "setting": "at 11.0 µM", "result": 52, "unit": "%"}, {"measurement": "growth inhibition", "setting": "at 33.0 µM", "result": "85% (active)"}, {"measurement": "growth inhibition", "setting": "at 100.0 µM", "result": "92% (active)"}]}
{"smiles": "O=C(O)c1[nH]c(=O)c2ccccc2c1Nc1ccccc1", "values": [{"measurement": "growth inhibition", "setting": "at 1.2 µM", "result": -3, "unit": "%"}, {"measurement": "growth inhibition", "setting": "at 3.7 µM", "result": -3, "unit": "%"}, {"measurement": "growth inhibition", "setting": "at 11.0 µM", "result": 1, "unit": "%"}, {"measurement": "growth inhibition", "setting": "at 33.0 µM", "result": 1, "unit": "%"}, {"measurement": "growth inhibition", "setting": "at 100.0 µM", "result": 2, "unit": "%"}]}
